SRC2 inh = inhibits human steroid receptor coactivator 2; AID 651957; actives 0.17% (n = 370,000); HEK293 GAL4-SRC2 luciferase reporter, luminescence; Q15596; inhibition, % at 9 µM;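 active = inhibition above the mean inhibition of all tested compounds plus 3 SD, set per campaign, cut at about 52% in these data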;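 note: 0% = DMSO treated cells and 100% = cells given Gossypol at 36 µM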
NCOA3 inh = inhibits human SRC3 coactivator; HEK293 GAL4-SRC3 luciferase reporter, luminescence; inhibition, % at 3.6 µM; actives 0.17% (n = 360,000); AID 588352;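 active = inhibition above a per-campaign cutoff, the mean of all compounds plus 3 SD, cut at about 60% in these data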;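 note: 0% = DMSO-treated cells and 100% = gossypol-treated cells at 36 µM; higher means less SRC3-driven luciferase light from the GAL4 reporter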
Target sequence (Q9Y6Q9 whole entry, looked up, the tested form may be a part): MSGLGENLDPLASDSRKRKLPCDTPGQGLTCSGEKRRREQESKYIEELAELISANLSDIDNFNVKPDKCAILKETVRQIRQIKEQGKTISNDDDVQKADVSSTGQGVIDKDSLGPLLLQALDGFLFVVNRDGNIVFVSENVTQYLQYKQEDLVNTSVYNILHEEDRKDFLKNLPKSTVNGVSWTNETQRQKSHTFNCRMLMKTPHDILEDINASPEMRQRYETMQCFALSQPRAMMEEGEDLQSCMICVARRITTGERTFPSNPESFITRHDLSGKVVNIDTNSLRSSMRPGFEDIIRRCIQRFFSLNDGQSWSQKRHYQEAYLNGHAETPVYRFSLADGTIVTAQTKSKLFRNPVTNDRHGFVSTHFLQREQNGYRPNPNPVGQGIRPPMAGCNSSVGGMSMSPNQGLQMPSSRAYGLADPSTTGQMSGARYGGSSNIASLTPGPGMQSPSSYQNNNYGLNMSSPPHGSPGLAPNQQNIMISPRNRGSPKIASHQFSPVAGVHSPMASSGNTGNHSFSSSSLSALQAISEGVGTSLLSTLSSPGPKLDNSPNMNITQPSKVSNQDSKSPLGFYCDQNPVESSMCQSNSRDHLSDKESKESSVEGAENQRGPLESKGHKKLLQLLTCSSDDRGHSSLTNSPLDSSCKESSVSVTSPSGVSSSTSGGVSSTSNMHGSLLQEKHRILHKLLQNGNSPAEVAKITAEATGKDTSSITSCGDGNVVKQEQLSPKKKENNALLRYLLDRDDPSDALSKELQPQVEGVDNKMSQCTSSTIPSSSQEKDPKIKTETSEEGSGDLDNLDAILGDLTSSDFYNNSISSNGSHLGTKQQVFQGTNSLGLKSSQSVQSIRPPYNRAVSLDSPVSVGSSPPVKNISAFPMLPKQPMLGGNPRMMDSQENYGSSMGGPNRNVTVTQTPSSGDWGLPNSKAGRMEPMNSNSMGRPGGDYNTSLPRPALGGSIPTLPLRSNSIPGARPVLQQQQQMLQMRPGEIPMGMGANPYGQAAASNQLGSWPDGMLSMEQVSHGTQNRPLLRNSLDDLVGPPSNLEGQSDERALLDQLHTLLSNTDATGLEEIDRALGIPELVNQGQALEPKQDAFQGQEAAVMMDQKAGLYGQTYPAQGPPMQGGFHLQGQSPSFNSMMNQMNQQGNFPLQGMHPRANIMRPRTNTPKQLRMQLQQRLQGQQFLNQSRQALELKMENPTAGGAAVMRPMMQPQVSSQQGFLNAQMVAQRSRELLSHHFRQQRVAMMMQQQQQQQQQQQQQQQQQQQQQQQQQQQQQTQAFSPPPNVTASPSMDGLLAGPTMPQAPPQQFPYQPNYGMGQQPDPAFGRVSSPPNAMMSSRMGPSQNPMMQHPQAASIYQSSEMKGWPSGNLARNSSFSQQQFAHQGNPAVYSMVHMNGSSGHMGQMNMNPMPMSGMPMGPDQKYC
GalR3 antag = human GalR3 antagonism. inhibition, % at 3 µM. actives 0.44% (n = 360,000). O60755. AID 651719. HEK293 GalR3-CNG cAMP membrane potential fluorescence; galR3 body fused to GalR1 C-terminus;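 active = inhibition above the screen-wide average plus 3 SD, cut at about 13% in these data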;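 note: forskolin and galanin both at EC90 stimulate the cells; cAMP rise reported by CNG channel membrane potential dye signal; 0% = forskolin plus galanin with DMSO and 100% = forskolin alone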
NR5A2 inv ag = inverse agonists of human LRH-1 (NR5A2) | O00482 | HEK293T StAR-luciferase reporter, LRH-1 transfected, 24 h | inhibition, % at 3.6 µM | actives 0.13% (n = 360,000) | AID 602396;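 active = inhibition above the mean inhibition of all tested compounds plus 3 SD, cut at about 73% in these data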;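 note: 0% = DMSO wells and 100% = reporter-only cells lacking LRH-1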
NR2F2 inh = inhibitors of human COUP-TFII (NR2F2); inhibition, % at 8.6 µM; P24468; actives 0.7% (n = 370,000); HEK293T NGFI-A luciferase reporter, luminescence;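 active = inhibition above a per-plate cutoff, mean inhibition of test wells between control levels plus 3 SD, cut at about 38% in these data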;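 note: cells cotransfected with COUP-TFII expression vector driving the NGFI-A reporter; 0% = median of COUP-TF2 test wells and 100% = reporter-only cells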
SRC1 inh = inhibits human SRC1 coactivator. AID 588354. actives 0.12% (n = 360,000). inhibition, % at 3.6 µM. Q15788. HEK293 GAL4-SRC1 luciferase reporter, luminescence;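 active = inhibition above the campaign mean plus 3 SD, with each screening campaign given its own cutoff, cut at about 60% in these data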;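 note: 0% = DMSO treated cells and 100% = gossypol at 36 µM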
* marks the source's active call; other numbers are inactive results. The list is not random: actives were taken first. Their share in the collection is about 1.1%.

Screening Cc1cc(NC(=O)COc2cc(F)cc(F)c2)n(-c2ccccc2)n1 returned SRC2 inh 14 and NR2F2 inh -11.
Screening Oc1ccccc1N=Nc1nc(-c2ccccc2)c(-c2ccccc2)[nH]1 returned SRC2 inh 27, NCOA3 inh 87*, GalR3 antag -8, NR5A2 inv ag 98*, NR2F2 inh -9 and SRC1 inh 74*.
For S=C(NCCCCN(Cc1ccc(Cl)cc1)c1ccc(Br)cn1)NCCCc1cnc[nH]1 the results were SRC2 inh 41, NCOA3 inh 60, GalR3 antag -5, NR5A2 inv ag 95*, NR2F2 inh 29 and SRC1 inh 37.
Screening COc1ccc(CNC(=O)c2cccc3c(-c4ccc(F)c(F)c4)coc23)cc1OC returned NCOA3 inh 15, NR5A2 inv ag 19 and SRC1 inh 18.
`COC(=O)C1CN(Cc2ccccc2)CCS(=O)(=O)N1Cc1ccc(Cl)cc1` (stereo unspecified) gave SRC2 inh 16 and NR2F2 inh 3.
`Cc1ccc(O)c(N=Nc2nccs2)c1` gave SRC2 inh 23, NCOA3 inh 64*, GalR3 antag -1, NR5A2 inv ag 83*, NR2F2 inh -62 and SRC1 inh 73*.
O=C(Nc1ccc(S(=O)(=O)Nc2ccc(Cl)cc2)cc1)C1CCCO1 (stereo unspecified) was read as SRC2 inh 13, NCOA3 inh 26, GalR3 antag -6, NR5A2 inv ag 15, NR2F2 inh 26 and SRC1 inh 2.
`CC(C)(C)c1ccc(C(=O)NCCCn2ccnc2)cc1` gave SRC2 inh 0, NCOA3 inh 11, GalR3 antag -3, NR5A2 inv ag 11, NR2F2 inh -13 and SRC1 inh -27.
For O=C(O)CCSCC(=O)c1ccc2c(c1)OCCO2 the results were SRC2 inh 56*, NCOA3 inh 22, GalR3 antag 0, NR5A2 inv ag 8, NR2F2 inh 34 and SRC1 inh 11.
Screening Cc1ccc(-c2cc(C(=O)NCCCN3CCOCC3)no2)cc1 returned SRC2 inh 56*, NCOA3 inh 21, GalR3 antag -4, NR5A2 inv ag 18, NR2F2 inh 18 and SRC1 inh 26.
For O=C(CCCN1C(=O)/C(=C/c2ccccc2Cl)SC1=S)NNC(=O)c1ccc(Cl)cc1 the results were SRC2 inh 58*, NCOA3 inh 12, GalR3 antag 3, NR5A2 inv ag 6, NR2F2 inh 15 and SRC1 inh 19.
`CNc1ccc2ncc(-c3cccc(C(=O)N(C)C)c3)n2n1` gave SRC2 inh 56*, NCOA3 inh 58, GalR3 antag -5, NR5A2 inv ag 14, NR2F2 inh 19 and SRC1 inh 69*.
CCNC(=O)N(C)[C@H]1C[C@H]2c3[nH]c4c(-c5cccc(C)c5)cccc4c3CCN2C[C@H]1[C@H](C)O was read as SRC2 inh -5 and NR2F2 inh 12.
C=CCN1[C@@H](Cc2ccccc2)COc2cccc(F)c2S1(=O)=O was read as SRC2 inh 2 and NR2F2 inh 6.
`Cc1cc(C)c(S(=O)(=O)/N=C2/C=C(Sc3ncn[nH]3)C(=O)c3ccccc32)cc1C` gave SRC2 inh 62*, NCOA3 inh 71*, GalR3 antag -7, NR5A2 inv ag 64, NR2F2 inh 62* and SRC1 inh 36.
O=S(=O)(c1ccc(NC(=S)NCc2cccnc2)cc1)N1CCCCC1 was read as SRC2 inh 48, NCOA3 inh 46, GalR3 antag -3, NR5A2 inv ag 73*, NR2F2 inh 18 and SRC1 inh 67*.
`COc1ccc(CCNC(=O)c2nnn(-c3ccc4c(c3)OCCO4)c2N)cc1OC` gave SRC2 inh 55*, NCOA3 inh 58, GalR3 antag -1, NR5A2 inv ag 48, NR2F2 inh 93* and SRC1 inh 58.
For Cc1nn(CCc2n[nH]c(=S)n2-c2cccc(Cl)c2)c(C)c1[N+](=O)[O-] the results were SRC2 inh 13, NCOA3 inh 0, GalR3 antag -5, NR5A2 inv ag -22, NR2F2 inh -1 and SRC1 inh 6.
For CC(C)(C)OC(=O)N1CCN(c2ccc(CNC(=O)c3ccc(Cl)cc3)cc2)CC1 the results were SRC2 inh 17, NCOA3 inh 9, GalR3 antag -8, NR5A2 inv ag 29, NR2F2 inh 39* and SRC1 inh -5.
`CN(C)CC1CCC/C(=C\c2ccc(OC(=O)c3ccc(Cl)cc3)cc2)C1=O` (stereo unspecified) gave SRC2 inh -21, NCOA3 inh 51, GalR3 antag -6, NR5A2 inv ag 53, NR2F2 inh -9 and SRC1 inh 67*.
Nc1nnc(SCc2nc3scc(-c4ccccc4)c3c(=O)[nH]2)s1 was read as SRC2 inh -9, NCOA3 inh 9, GalR3 antag 1, NR5A2 inv ag -1, NR2F2 inh 10 and SRC1 inh 7.
`CSc1ccc(-c2nc(CSCC(=O)NC3CC3)c(C)o2)cc1` gave SRC2 inh 20, NCOA3 inh 0, GalR3 antag -7, NR5A2 inv ag 4, NR2F2 inh -17 and SRC1 inh 2.
Screening COc1ccc(-c2nc3ccccc3n2Cc2ccccc2)cc1 returned SRC2 inh -35, NCOA3 inh -7, GalR3 antag -3, NR5A2 inv ag -7, NR2F2 inh -11 and SRC1 inh -14.
CCN(CC)c1cc2nc(C)n(Cc3ccccc3)c(=O)c2cc1NC(=O)C1CC1 was read as SRC2 inh 1, NCOA3 inh 5, GalR3 antag 10, NR5A2 inv ag -28, NR2F2 inh -12 and SRC1 inh -11.
`CCOc1ccc(-n2c(SCC(=O)c3ccccc3Cl)nnc2-c2ccncc2)cc1` gave SRC2 inh 6 and NR2F2 inh 2.
For CCOC(=O)N1CCN(C(=O)C2CCCN(Cc3nc(-c4ccc(Cl)cc4)oc3C)C2)CC1 (stereo unspecified) the results were SRC2 inh 10, NCOA3 inh 3, GalR3 antag 82*, NR5A2 inv ag 42, NR2F2 inh 73* and SRC1 inh 19.
Screening COc1cccc(/C=N/Nc2ncnc3scc(-c4ccccc4)c23)c1O returned SRC2 inh 28, NCOA3 inh 88*, GalR3 antag -9, NR5A2 inv ag 98*, NR2F2 inh -6 and SRC1 inh 85*.

Assay outcomes as filed in PubChem.
